Screens: PubChem, National Center for Advancing Translational Sciences (NCATS)
This is a sample that favours compounds with a hit; in the whole collection about 7.4% have one here.
ELG1 genotox – genotoxicity induction in ELG1-luciferase HEK293T cells | hit rate 1.3% among 330,000 | Potency, µM (highest dose often 46 µM), for inactives: at the highest dose activity change, positive = activation, usual class: activators | HEK293T ELG1-luciferase reporter, luminescence, 16 h; note: % of control where 0% means no effect; nearly all actives have a fitted effect of over 60% in size
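Screening used a luciferase reporter fused to human ELG1 in HEK293T cells. Luminescence was read on a CCD plate imager after 16 hr exposure and 30 min ONE-Glo incubation.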
NPC1 prom act – NPC1 promoter activation; AID 485313; hit rate 2.4% among 320,000; Potency, µM (top dose mostly 9.22 µM), for inactives: at the top dose activation, usual class: activators; Huh7 NPC1 promoter luciferase reporter, 24 h; note: % of control where 0% means no effect; nearly all actives have a fitted effect of over 60% in size
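Huh7 cells stably carrying NPC1 promoter–luciferase, plated in Opti-MEM with 10% FBS for 2 h, were exposed to compound in DMSO for 24 h at 37 °C; luciferase reagent was added for 10 min and luminescence read.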
Rab9 prom act – activates the Rab9 promoter; Huh7 Rab9 promoter-luciferase reporter, luminescence, 24 h; Potency, µM (top dose mostly 9.22 µM), for inactives: at the top dose activation, negative = inhibition, actives largely listed as activators; AID 485297; hit rate 2.8% among 320,000; note: % of control where 0% means no effect; nearly all actives have a fitted effect of over 60% in size
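Quantitative HTS format; Huh7 Rab9-luciferase reporter cells (1500/well) receive compound 2 h post-plating, incubate 24 h at 37 °C, then get luciferase reagent for 10 min before luminescence reading.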
SMN2 splice enh – enhancers of SMN2 splice variant expression | HEK293 SMN2-luciferase splicing reporter, luminescence, 30-36 h | Potency, µM (doses to about 46.1 µM), inactives show at the highest dose activity change, positive = activation, usual class: activators | hit rate 2.8% among 210,000 | AID 1458; note: % of control where 0% means no effect; nearly all actives have a fitted effect of over 55% in size
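HEK293 cells carry an SMN2 […]–luciferase reporter in which exon 7 inclusion puts luciferase in frame. Cells were plated 10-12 h before compound addition, then incubated 30-36 h at 37C. ONE-Glo luminescence was read; sodium butyrate at 4.5 mM final served as control.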
FLuc counter – counter-screen for miR-21 project: firefly luciferase inhibitors or activators; hit rate 6.9% among 360,000; AID 588342; purified FLuc, Km substrates, luminescence inhibition; Potency, µM (series often up to 57.5 µM), without a hit: top-dose activity change, negative = inhibition, actives largely listed as inhibitors;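 note: plate controls were vehicle for no effect and reference inhibitor for full effect; nearly all actives have a fitted effect of over 55% in size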
Target sequence (P08659 whole entry, looked up): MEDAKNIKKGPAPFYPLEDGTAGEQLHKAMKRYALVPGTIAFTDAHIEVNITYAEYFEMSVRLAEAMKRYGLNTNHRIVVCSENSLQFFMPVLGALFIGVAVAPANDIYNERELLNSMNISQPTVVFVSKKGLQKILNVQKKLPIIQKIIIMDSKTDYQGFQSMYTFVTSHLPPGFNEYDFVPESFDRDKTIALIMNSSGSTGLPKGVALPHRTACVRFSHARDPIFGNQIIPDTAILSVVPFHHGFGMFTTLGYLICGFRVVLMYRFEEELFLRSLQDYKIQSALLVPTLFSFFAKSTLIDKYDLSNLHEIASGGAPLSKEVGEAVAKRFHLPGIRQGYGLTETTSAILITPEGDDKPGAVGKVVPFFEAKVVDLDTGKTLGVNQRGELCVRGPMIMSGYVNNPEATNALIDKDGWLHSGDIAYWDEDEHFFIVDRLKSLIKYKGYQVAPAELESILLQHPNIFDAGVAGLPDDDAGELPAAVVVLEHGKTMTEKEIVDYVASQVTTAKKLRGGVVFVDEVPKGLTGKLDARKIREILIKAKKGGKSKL
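Biochemical qHTS of compounds, final roughly 60 µM downward over six points, against 10 nM purified firefly luciferase using Km concentrations of substrates (10 uM D-luciferin, 10 uM ATP) in Tris acetate pH 7.5 buffer; luminescence output.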
Starred values were filed as active, the others as inactive; ? = inconclusive; . = no result shown. Calls come from the whole dose curve; as a rule, active = well fitted curve in the direction sought with a large enough effect; inconclusive = small, poorly fitted or top-dose-only effect, or another doubt; inactive = no such curve, though single readings can be large; an effect the other way counts as inactive or inconclusive. Potency is the fitted concentration of half-maximal effect.

SMILES | ELG1 genotox | NPC1 prom act | Rab9 prom act | SMN2 splice enh | FLuc counter
Cc1ccc(CNC(=O)c2oc3ccc(S(=O)(=O)N4CCOCC4)cc3c2C)cc1 | -19.7% | 0.5% | -1.4% | 5.62µM* | 3.4%
CCC(C)C(=O)OC1C2CC3=C4CC(=O)OC(c5ccoc5)[C@]4(C)CCC3[C@@](C)(C2=O)C(CC(=O)OC)C1(C)C (stereo partly specified) | . | . | . | -21.6% | .
Cc1cccc(C)c1OCc1nc2c3cnn(-c4cccc(F)c4)c3ncn2n1 | . | . | . | 2.3% | 1.3%
CN(C)S(=O)(=O)Oc1ccsc1C(=O)Nc1ccc(Cl)cc1 | -2.1% | 2.3% | 0.1% | -66.1% | -0.3%
COc1ccc(/C=N/NC(=O)c2cc(C34CC5CC(CC(C5)C3)C4)[nH]n2)cc1OC | 3.1% | -5.0% | -3.2% | 5.3% | ?
C=C(c1ccccc1)c1ccccc1N | 1.5% | -0.4% | 0.5% | . | 3.3%
CC(=O)Nc1ccc(N)cc1 | -0.6% | 0.4% | -3.2% | -1.4% | 1.6%
C=CCSc1cc(C)nc2c(-c3ccccc3)cnn12 | ? | 21.1% | 3.55µM* | . | 3.38µM*
COc1ccc(CNC(=O)c2noc3c2CCCC3)cc1 | ? | 28.2% | 22.8% | 7.7% | ?
O=C(Nc1ccc(NC(=O)C2CC2)cc1)c1ccco1 | 13µM* | 3.16µM* | 1.78µM* | . | 19µM*
Cc1cc(N2CCCCC2)n2ncc(-c3ccccc3)c2n1 | ? | 0.447µM* | 0.316µM* | 3.6% | 0.269µM*
Cc1ncoc1C(=O)Nc1ccc2c(c1)OCCO2 | ? | 3.16µM* | 2.51µM* | 15.8µM* | 12µM*
CC(/C=C/c1ccco1)=N\NC(=O)c1cc(C)[nH]n1 | 13.0% | 4.4% | -3.9% | 15.2% | -2.5%
Clc1ccc(CSc2ccc(-c3ccccn3)nn2)cc1 | 23.1µM* | ? | ? | -42.1% | ?
COc1ccc(-c2csc(N3N=C(C)C(C)C3=O)n2)cc1 (stereo unspecified) | 8.6% | ? | 4.47µM* | ? | 8.49µM*
Cc1ccc(S(=O)(=O)Nc2cccc(-c3cn4cccc(C)c4n3)c2)c(C)c1 | . | . | . | -17.0% | ?
O=C(CCl)Nc1cccc(-c2cnc3ccccc3n2)c1 | -37.7% | -4.6% | -33.6% | -1.8% | 12µM*
O=C(CSc1ccc(Cl)cc1)Nc1ccc(-c2nc3ccccc3[nH]2)cc1 | 16.4% | 20.6% | ? | 7.94µM* | -3.0%
Cc1ccc(C(=O)N/N=C/c2ccoc2)cc1C | ? | ? | ? | . | 26.9µM*
O=C(OCc1ccc(F)cc1)c1cccnc1Cl | 0.5% | -2.5% | -0.5% | . | -1.5%
COc1ccc(CCNC(=O)Nc2ccc3c(c2)OCO3)cc1OC | 0.7% | 2.2% | 0.3% | . | -13.7%
CS(=O)(=O)N1N=C(c2ccc(Br)cc2)CC1c1ccc2c(c1)OCO2 (stereo unspecified) | ? | 1.12µM* | 0.631µM* | 25.1µM* | 4.26µM*
O=C(COc1ccccc1)Nc1ccc(-c2ccc(N3CCOCC3)nn2)cc1 | ? | ? | 2.24µM* | . | ?
COc1ccc2cc(-c3nc(-c4ccc(N(C)C)cc4)no3)c(=O)oc2c1 | . | . | . | . | 4.3%
COC(=O)c1cccc(C(=O)Nc2ccc(C)cc2)n1 | 10.2% | 3.55µM* | ? | -3.5% | 12µM*
SMILES | ELG1 genotox | NPC1 prom act | Rab9 prom act | SMN2 splice enh | FLuc counter
BrC/C=C/CBr | . | . | . | -3.1% | .
CNS(=O)(=O)c1cn(CC(=O)N2CCN(c3cccc(C)c3C)CC2)cc1S(=O)(=O)NC | . | . | . | . | 2.1%
CCn1c(/C=N/c2nc3ccccc3n2C)nc2ccccc21 | -2.4% | -2.0% | 1.6% | -6.3% | -17.4%
COc1ccc(N2CCN(C(=O)c3cccc(NC(=O)c4ccco4)c3)CC2)cc1 | -7.3% | 1.1% | 5.3% | . | 2.6%
O=[N+]([O-])c1ccc(N=NN(CCO)CCO)cc1 | 1.6% | -6.1% | -0.3% | -18.9% | 5.8%
Cc1ccccc1C(=O)N1CCC(C(=O)N2CCCc3ccccc32)CC1 | -0.5% | -2.0% | 2.8% | . | ?
COc1ccccc1Nc1nn2c(=O)c3ccc(C(=O)NC4CCCCC4)cc3nc2s1 | . | . | . | . | -6.9%
